Measurements: PubChem BioAssay (Tox21)
Records with an inconclusive call do not appear. Active and inactive are the calls of the source. Unless noted, the call rests on the fitted dose curve; in most records, active means well fitted curve in the direction sought with a large enough effect in the repeat runs; inconclusive means weak or mixed curves; inactive means no such curve, though single readings can be large; an effect the other way counts as inactive or inconclusive.

Columns and labels:
[1] = qHTS assay to identify small molecule agonists of the farnesoid-X-receptor (FXR) signaling pathway - cell viability counter screen (AID 743218); further: nearly all actives have a fitted effect of over 45% in size; further: potency means the concentration at half of the fitted maximal effect
In short: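 HEK 293T FXR-bla cells; 5 h pre-incubation, 16 h compound exposure at 37 C; LiveBLAzer substrate 2 h RT, then CellTiter-Glo 30 min RT, luminescence.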

[2] = qHTS assay to identify small molecule antagonists of the farnesoid-X-receptor (FXR) signaling pathway - cell viability counter screen (AID 743221; active means well fitted cell-killing curve with a large enough effect in the repeat runs, not every such curve was filed as active; further: nearly all actives have a fitted effect of over 50% in size; further: potency means the concentration at half of the fitted maximal effect)
In short: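 Here viability was scored by luminescence after CellTiter-Glo addition to wells already read for beta-lactamase. Prior treatment: compound plus CDCA (50 uM final), 16 h, 37 C, HEK 293T FXR-bla cells.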

[3] = qHTS assay to identify small molecule agonists of the vitamin D receptor (VDR) signaling pathway - cell viability counter screen (AID 743224); further: nearly all actives have a fitted effect of over 50% in size; further: potency means the concentration at half of the fitted maximal effect
In short: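 Luminescence from CellTiter-Glo, read after 30 min at room temperature, reports viability of VDR-bla cells treated with compounds for 16 h at 37C in the wells used for the beta-lactamase FRET read.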

[4] = qHTS assay to identify small molecule agonists of the NFkB signaling pathway - cell viability counter screen (AID 1159515; calls by dose curve; further: nearly all actives have a fitted effect of over 55% in size; further: potency means the concentration at half of the fitted maximal effect)
In short: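 Luminescence from CellTiter-Glo (30 min, room temperature) gives viability, measured in the same wells as the beta-lactamase reporter read. Cells were NFkB-bla ME-180, 2,000 per well, treated 5 hr with compounds.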

[5] = qHTS assay to identify small molecule agonists of the endoplasmic reticulum stress response signaling pathway - cell viability counter screen (AID 1159517; calls by dose curve; further: nearly all actives have a fitted effect of over 50% in size; further: potency means the concentration at half of the fitted maximal effect)
In short: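 ESRE-bla HeLa cells, 1,500 per well, seeded overnight then treated with compounds for 5 hr at 37 C. After the beta-lactamase read, viability in the same wells is measured by CellTiter-Glo luminescence after 30 min at room temperature.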

[6] = qHTS assay to identify small molecule antagonists of the retinoid-related orphan receptor gamma (ROR-gamma) signaling pathway - cell viability counter screen (AID 1159520); further: nearly all actives have a fitted effect of over 50% in size; further: potency means the concentration at half of the fitted maximal effect
In short: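 Tet-on ROR gamma CHO cells were given compounds for 2 hr, then doxycycline hyclate at 1 uM final, and incubated 16 hr at 37 C. Viability was measured as ATP content by CellTiter-Glo luminescence.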

[7] = qHTS assay to identify small molecule agonists of the peroxisome proliferator-activated receptor delta (PPARd) signaling pathway - cell viability counter screen (AID 743211); further: nearly all actives have a fitted effect of over 55% in size; further: potency means the concentration at half of the fitted maximal effect
In short: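 In the same wells used for beta-lactamase reporter measurement, cytotoxicity is scored by CellTiter-Glo. HEK293H PPARd-bla cells receive compound for 17 h at 37C following a 5 h settling period.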

[8] = qHTS assay to identify small molecule antagonists of the peroxisome proliferator-activated receptor delta (PPARd) signaling pathway - cell viability counter screen (AID 743213); further: nearly all actives have a fitted effect of over 50% in size; further: potency means the concentration at half of the fitted maximal effect
In short: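 PPARd-bla HEK293H cells (3000/well) got compound plus 300 nM L165041 agonist for 17 h at 37 C. Viability in the same wells came from CellTiter-Glo luminescence after 30 min at room temperature.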

[9] = qHTS assay to identify small molecule antagonists of the vitamin D receptor (VDR) signaling pathway - cell viability counter screen (AID 743225); further: nearly all actives have a fitted effect of over 50% in size; further: potency means the concentration at half of the fitted maximal effect
In short: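 Compounds were pinned onto VDR-bla HEK 293T cells together with 1-alpha,25-dihydroxyvitamin D3 at 3 nM final. After 16 h at 37C and 5% CO2 plus the reporter readout, cell viability was measured by CellTiter-Glo luminescence (30 min, room temperature).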

[10] = qHTS assay to identify small molecule agonists of the AP-1 signaling pathway - cell viability counter screen (AID 1159525; calls by dose curve; further: nearly all actives have a fitted effect of over 55% in size; further: potency means the concentration at half of the fitted maximal effect)
In short: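 AP-1-bla ME-180 cells in Opti-MEM with 0.5% dialyzed FBS, compound exposure 5 h at 37 C in 15-point titration. Viability read in the same wells as ATP content by CellTiter-Glo luminescence, normalised to tetra-n-octylammonium bromide and DMSO controls.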

[11] = target: Peroxisome proliferator-activated receptor delta (Homo sapiens) (UniProt Q03181); experiment: qHTS assay to identify small molecule agonists of the peroxisome proliferator-activated receptor delta (PPARd) signaling pathway (AID 743212; calls by dose curve)
In short: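 GeneBLAzer UAS-bla HEK293H cells carrying a PPARδ construct were exposed to compounds at 37 °C. Beta-lactamase activity was read by FRET fluorescence after 2 h at room temperature with LiveBLAzer B/G substrate.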

[12] = target: Peroxisome proliferator-activated receptor delta (Homo sapiens) (UniProt Q03181); experiment: qHTS assay to identify small molecule antagonists of the peroxisome proliferator-activated receptor delta (PPARd) signaling pathway (AID 743215; active means well fitted inhibition curve with a large enough effect in the signal ratio in the repeat runs, not every such curve was filed as active; the % refers to the signal ratio;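 further: cells stimulated with agonist L165041 at 300 nM final during compound exposure; series mostly up to about 62 µM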)
In short: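 Read-out is beta-lactamase FRET fluorescence, measured 2 h after substrate addition at room temperature. Beforehand, UAS-bla HEK293H cells carrying the PPARd reporter were exposed to compounds with L165041 at 300 nM final for 17 h at 37 C.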

[13] = qHTS assay to identify small molecule agonists of the AP-1 signaling pathway (AID 1159526; calls by dose curve)
[14] = target: Vitamin D3 receptor (Homo sapiens) (UniProt P11473); experiment: qHTS assay to identify small molecule agonists of the vitamin D receptor (VDR) signaling pathway (AID 743222; calls by dose curve; further: potency means the concentration at half of the fitted maximal effect)
In short: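 VDR-bla cells, 2,000/well; 4 h preincubation 37C; cpd (DMSO) 16 h; LiveBLAzer B/G substrate 2 h RT; fluorescence intensity read.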

[15] = target: Retinoic acid receptor RXR-alpha (Homo sapiens) (UniProt P19793); experiment: qHTS assay to identify small molecule agonists of the RXR signaling pathway (AID 1159527; calls by dose curve; further: nearly all actives have a fitted effect of over 35% in size)
In short: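 Using 9-cis retinoic acid as the reference agonist, chemicals were tested in HEK 293T cells […] for 16 hr; substrate loading lasted 2 hr at room temperature.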

[16] = target: Vitamin D3 receptor (Homo sapiens) (UniProt P11473); experiment: qHTS assay to identify small molecule antagonists of the vitamin D receptor (VDR) signaling pathway (AID 743223; active means well fitted inhibition curve with a large enough effect in the signal ratio in the repeat runs, not every such curve was filed as active; the % refers to the signal ratio; further: potency means the concentration at half of the fitted maximal effect)
In short: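 Inhibition of agonist-driven VDR signalling is scored in VDR-bla cells: 3 nM final 1alpha,25-dihydroxyvitamin D3 plus compound, 16 h at 37C, then beta-lactamase detection by FRET substrate fluorescence after 2 h.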

[17] = target: Nuclear receptor ROR-gamma (Homo sapiens) (UniProt P51449); experiment: qHTS assay to identify small molecule antagonists of the retinoid-related orphan receptor gamma (ROR-gamma) signaling pathway (AID 1159521; further: nearly all actives have a fitted effect of over 50% in size; further: potency means the concentration at half of the fitted maximal effect)
In short: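 Test compounds were applied to Tet-on RORγ CHO cells 2 h ahead of doxycycline hyclate (1 uM final). Luciferase reporter activity was quantified by luminescence after 16 h at 37 C and 5% CO2.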

[18] = target: Bile acid receptor (Homo sapiens) (UniProt Q96RI1); experiment: qHTS assay to identify small molecule antagonists of the farnesoid-X-receptor (FXR) signaling pathway (AID 743217; active means well fitted inhibition curve with a large enough effect in the signal ratio in the repeat runs, not every such curve was filed as active; the % refers to the signal ratio; further: potency means the concentration at half of the fitted maximal effect)
In short: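 HEK 293T FXR-UAS-bla, 5000 cells/well; compound + CDCA 50 uM final; 16 h, 37 °C; B/G FRET substrate 2 h RT; fluorescence.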

[19] = target: Bile acid receptor (Homo sapiens) (UniProt Q96RI1); experiment: qHTS assay to identify small molecule agonists of the farnesoid-X-receptor (FXR) signaling pathway (AID 743220; active means well fitted activation curve with a large enough effect in the signal ratio in the repeat runs, not every such curve was filed as active; the % refers to the signal ratio)
In short: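 Beta-lactamase reporter under UAS control in GeneBLAzer FXR HEK 293T cells (5000/well) measured with LiveBLAzer FRET substrate after 2 h at room temperature. Compound exposure lasted 16 h at 37C.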

[20] = qHTS assay to identify small molecule agonists of the endoplasmic reticulum stress response signaling pathway (AID 1159516; active means well fitted activation curve with a large enough effect in the signal ratio in the repeat runs, not every such curve was filed as active; the % refers to the signal ratio)
In short: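 Read-out is beta-lactamase cleavage of a FRET substrate (405 nm excitation; 460 and 530 nm emissions) in ESRE-bla HeLa cells after a 5 hr compound exposure at 37 C. Substrate incubation ran 2 hr at room temperature.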

Measured: Potency

Sequence of Bile acid receptor (Homo sapiens) (Q96RI1 whole entry, looked up): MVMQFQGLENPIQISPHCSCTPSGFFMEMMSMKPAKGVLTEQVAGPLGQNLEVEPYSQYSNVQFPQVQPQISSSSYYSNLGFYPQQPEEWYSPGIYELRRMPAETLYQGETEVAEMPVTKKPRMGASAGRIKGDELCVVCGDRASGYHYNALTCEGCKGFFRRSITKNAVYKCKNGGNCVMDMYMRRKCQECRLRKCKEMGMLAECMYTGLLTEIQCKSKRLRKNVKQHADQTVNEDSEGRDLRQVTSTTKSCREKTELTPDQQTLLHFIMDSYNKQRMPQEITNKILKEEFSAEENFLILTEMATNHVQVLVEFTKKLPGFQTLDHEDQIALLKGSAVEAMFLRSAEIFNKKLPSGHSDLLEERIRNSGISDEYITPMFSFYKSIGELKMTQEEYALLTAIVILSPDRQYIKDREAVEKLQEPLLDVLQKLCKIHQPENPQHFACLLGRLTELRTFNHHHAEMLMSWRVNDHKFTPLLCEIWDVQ
Sequence of Peroxisome proliferator-activated receptor delta (Homo sapiens) (Q03181 whole entry, looked up): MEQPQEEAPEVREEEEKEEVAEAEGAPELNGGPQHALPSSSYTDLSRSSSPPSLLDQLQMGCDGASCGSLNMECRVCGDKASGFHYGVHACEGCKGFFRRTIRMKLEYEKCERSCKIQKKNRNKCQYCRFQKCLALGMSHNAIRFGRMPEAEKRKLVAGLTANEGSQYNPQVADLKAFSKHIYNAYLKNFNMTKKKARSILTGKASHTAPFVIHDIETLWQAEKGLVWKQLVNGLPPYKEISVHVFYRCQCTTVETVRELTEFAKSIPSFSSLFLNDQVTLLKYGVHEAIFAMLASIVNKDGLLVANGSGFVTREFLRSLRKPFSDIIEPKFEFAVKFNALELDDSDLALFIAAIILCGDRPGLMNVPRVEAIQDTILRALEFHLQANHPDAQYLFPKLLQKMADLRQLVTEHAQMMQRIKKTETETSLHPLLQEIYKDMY
Sequence of Vitamin D3 receptor (Homo sapiens) (P11473 whole entry, looked up): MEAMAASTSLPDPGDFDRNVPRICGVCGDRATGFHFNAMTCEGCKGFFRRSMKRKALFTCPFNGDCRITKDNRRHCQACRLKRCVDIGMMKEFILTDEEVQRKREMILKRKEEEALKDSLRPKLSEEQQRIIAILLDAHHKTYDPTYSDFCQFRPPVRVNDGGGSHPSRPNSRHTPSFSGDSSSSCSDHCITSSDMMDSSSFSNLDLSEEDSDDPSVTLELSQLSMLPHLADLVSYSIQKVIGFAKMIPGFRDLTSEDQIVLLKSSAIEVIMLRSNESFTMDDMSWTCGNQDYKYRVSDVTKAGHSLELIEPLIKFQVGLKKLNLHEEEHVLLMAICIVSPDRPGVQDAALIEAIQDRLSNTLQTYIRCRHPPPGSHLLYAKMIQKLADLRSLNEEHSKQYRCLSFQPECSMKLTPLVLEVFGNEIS
Sequence of Retinoic acid receptor RXR-alpha (Homo sapiens) (P19793 whole entry, looked up): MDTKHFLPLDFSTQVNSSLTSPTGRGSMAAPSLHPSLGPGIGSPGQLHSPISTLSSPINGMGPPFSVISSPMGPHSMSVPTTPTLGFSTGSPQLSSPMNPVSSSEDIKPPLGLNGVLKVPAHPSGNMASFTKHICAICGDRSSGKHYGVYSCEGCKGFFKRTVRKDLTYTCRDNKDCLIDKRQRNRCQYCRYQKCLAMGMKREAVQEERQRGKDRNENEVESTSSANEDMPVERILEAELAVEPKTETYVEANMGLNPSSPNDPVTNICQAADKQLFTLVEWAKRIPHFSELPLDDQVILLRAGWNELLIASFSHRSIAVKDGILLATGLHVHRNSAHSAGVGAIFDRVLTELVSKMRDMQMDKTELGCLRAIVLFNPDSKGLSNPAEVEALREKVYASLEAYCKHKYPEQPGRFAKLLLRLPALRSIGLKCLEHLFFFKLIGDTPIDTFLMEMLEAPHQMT

[CH3][Hg][Cl]
active: [1] 13.8 µM | [2] 38.8 µM | [3] 38.8 µM | [4] 10.9 µM | [5] 21.8 µM | [6] 4.31 µM

c1ccc2cc3c(cc2c1)-c1cccc2cccc-3c12
inactive: [7] | [8] | [1] | [3] | [9] | [4] | [5] | [6] | [10]

Oc1ccc2ccc3cccc4ccc1c2c34
inactive: [7] | [2] | [4] | [5] | [10]

CCCCCCCCCCCCCN1CC(C)OC(C)C1 (stereo not given)
inactive: [11] | [8] | [12] | [1] | [2] | [3] | [4] | [6] | [10] | [13]

CCCOCC(=Nc1ccc(Cl)cc1C(F)(F)F)n1ccnc1
inactive: [15]
active: [8] 21.9 µM | [1] 17.4 µM | [2] 21.9 µM | [14] 34.6 µM | [3] 7.76 µM | [9] 12.3 µM | [4] 30.9 µM | [5] 34.6 µM | [6] 61.1 µM

C[C@H]1CC[C@@H]2[C@@H](C)[C@H]3[C@H](C[C@H]4[C@@H]5CC=C6CC(O[C@@H]7O[C@H](CO)[C@H](O)[C@H](O[C@@H]8O[C@H](CO)[C@@H](O)[C@H](O)[C@H]8O)[C@H]7O[C@H]7O[C@@H](C)[C@H](O)[C@@H](O)[C@H]7O)CC[C@]6(C)[C@H]5CC[C@]34C)N2C1 (stereo not given in full)
inactive: [11] | [12] | [14] | [16] | [3] | [17]
active: [8] 25.3 µM | [1] 8.02 µM | [4] 56.7 µM | [6] 28.2 µM | [10] 20.1 µM

C[C@@H]1CC[C@@]2(OC1)O[C@H]1[C@@H](O)[C@H]3[C@@H]4CC[C@H]5C[C@@H](O[C@@H]6O[C@H](CO)[C@H](O[C@@H]7O[C@H](CO)[C@@H](O)[C@H](O[C@@H]8OC[C@@H](O)[C@H](O)[C@H]8O)[C@H]7O[C@@H]7O[C@H](CO)[C@@H](O)[C@H](O[C@@H]8O[C@H](CO)[C@@H](O)[C@H](O)[C@H]8O)[C@H]7O)[C@H](O)[C@H]6O)[C@H](O)C[C@]5(C)[C@H]4CC[C@]3(C)[C@H]1[C@@H]2C
active: [7] 5.83 µM | [8] 4.63 µM | [1] 26.1 µM | [2] 23.2 µM | [16] 32.8 µM | [3] 8.24 µM | [9] 5.2 µM | [4] 9.25 µM | [5] 7.34 µM | [6] 10.3 µM | [10] 11.6 µM
inactive: [14]

CCOC(=O)CC(=O)CCl
inactive: [7] | [8] | [1] | [2] | [14] | [3] | [9] | [4] | [5] | [10] | [13]
active: [17] 48.6 µM

COP(=O)(OC)SCn1c(=O)oc2cc(Cl)cnc21
inactive: [7] | [11] | [2] | [14] | [4] | [6] | [17] | [10]

CC(C)OC(=S)S
inactive: [7] | [11] | [8] | [18] | [1] | [2] | [9] | [4] | [5] | [10]
active: [17] 15.4 µM

CCCCN(CCCC)C(=S)[S-].CCCCN(CCCC)C(=S)[S-].[Zn+2]
active: [8] 12.3 µM | [1] 8.7 µM | [3] 5.49 µM | [17] 13.7 µM
inactive: [4] | [6]

CC(=O)[O-].CC(=O)[O-].[Hg+2]
active: [8] 3.47 µM | [1] 1.1 µM | [2] 3.09 µM | [3] 1.74 µM | [9] 3.09 µM | [4] 0.871 µM | [5] 0.776 µM | [10] 3.89 µM

CCCCCCCCCC[N+](C)(C)CCCCCCCCCC
active: [7] 21.9 µM | [8] 19.5 µM | [1] 49 µM | [2] 54.9 µM | [16] 43.6 µM | [3] 19.5 µM | [4] 54.9 µM | [5] 54.9 µM | [17] 21.7 µM | [10] 34.7 µM

CCCCOCN(C(=O)CCl)c1c(CC)cccc1CC
inactive: [18] | [1] | [9] | [4] | [5] | [6] | [10]
active: [3] 49 µM

Nc1ccc(Cc2ccc(N)c(Cl)c2)cc1Cl
inactive: [2] | [4] | [5] | [6] | [17]

CC(C)CC(C)Nc1ccc(Nc2ccccc2)cc1 (stereo not given)
active: [3] 38.3 µM | [9] 48.2 µM | [4] 54 µM | [6] 67.4 µM | [17] 47.7 µM

C=CC(=O)OCCCCOC(=O)C=C
active: [7] 49 µM | [8] 43.6 µM | [1] 54.9 µM | [6] 19.3 µM
inactive: [9] | [4]

CC1(C)C(/C=C(\Cl)C(F)(F)F)C1C(=O)OC(C#N)c1cccc(Oc2ccccc2)c1 (stereo not given)
inactive: [7] | [11] | [8] | [12] | [1] | [19] | [2] | [14] | [16] | [3] | [4] | [5] | [10] | [13]
active: [18] 17.7 µM

CC(C)OS(C)(=O)=O
inactive: [7] | [11] | [8] | [12] | [18] | [1] | [19] | [2] | [14] | [3] | [9] | [20] | [5] | [6] | [13] | [15]

BrCBr
inactive: [7] | [11] | [12] | [1] | [14] | [16] | [3] | [9] | [20] | [5] | [6] | [10] | [13] | [15]

ClC(Cl)=C(Cl)Cl
inactive: [7] | [8] | [18] | [19] | [14] | [16] | [3] | [20] | [5] | [17] | [10] | [13] | [15]
